# A selection: hits, their analogues and other compounds. The true share with any hit is near 2%.
# H9c2 TAG inh = triacylglycerol accumulation inhibition. H9c2 cells, Nile Red lipid (TAG) fluorescence; cells loaded with 200 µM oleic acid. inhibition, % at 12.5 µM. actives 0.66% (n = 230,000);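 active = pattern-corrected inhibition of lipid staining of at least 50% with the nuclear-stain viability signal not falling by more than 50%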;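 also: 0% = DMSO wells and 100% = triacsin C control wells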
# CHT allo act = allosterically activates the human high affinity choline transporter. CHT-expressing cells, membrane potential dye, choline EC20; active compounds read high; LV-AA mutant CHT in HEK293 cells. B-score at 10 µM. actives 0.49% (n = 310,000). AID 488977;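 active = initial fluorescence not abnormally high and integrated response B-score, plate-corrected, over 3 SD above library mean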
# Target sequence (Q9GZV3 whole entry, looked up): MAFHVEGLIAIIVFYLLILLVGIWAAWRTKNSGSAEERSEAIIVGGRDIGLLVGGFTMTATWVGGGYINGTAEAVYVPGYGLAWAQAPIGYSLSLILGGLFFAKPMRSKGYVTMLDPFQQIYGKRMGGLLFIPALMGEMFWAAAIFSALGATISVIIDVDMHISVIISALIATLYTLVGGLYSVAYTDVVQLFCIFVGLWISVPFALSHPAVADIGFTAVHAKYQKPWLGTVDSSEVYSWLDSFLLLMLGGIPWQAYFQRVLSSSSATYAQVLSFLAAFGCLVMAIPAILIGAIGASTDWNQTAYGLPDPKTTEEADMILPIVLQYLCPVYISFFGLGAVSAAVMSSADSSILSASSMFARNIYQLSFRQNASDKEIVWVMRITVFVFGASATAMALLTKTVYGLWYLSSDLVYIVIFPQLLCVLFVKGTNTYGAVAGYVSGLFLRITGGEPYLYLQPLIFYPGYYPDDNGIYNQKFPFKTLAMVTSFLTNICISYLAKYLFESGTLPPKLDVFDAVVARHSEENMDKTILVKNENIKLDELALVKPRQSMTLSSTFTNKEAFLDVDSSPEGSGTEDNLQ
# Kir21 block = blocks the mouse Kir2.1 inward-rectifier potassium channel; P35561; HEK293-Kir2.1, FluxOR thallium flux fluorescence; active compounds read low; B-score at 10 µM; actives 0.85% (n = 310,000); AID 1672;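 active = fluorescence ratio B-score at or below minus 3 SD of library scores, with starting-brightness B-score within 2 SD, cut at about -4.2 in these data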;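 also: channel flux triggered by added potassium and thallium sulfate stimulus; B-score of peak minus minimum fluorescence over baseline after thallium stimulus; more negative B-score means stronger Kir2.1 block with less thallium influx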
# CHT inh = inhibits the human high affinity choline transporter; CHT-expressing cells, membrane potential dye, choline response; active compounds read low; actives 0.86% (n = 310,000); Q9GZV3; B-score at 10 µM;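 active = B-score over 3 SD under the library average, and starting fluorescence ratio not unusually high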;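 also: choline stimulus applied at its EC90 after an EC20 pre-addition; B-score computed on integrated fluorescence ratio after choline addition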
# Numbers without * were called inactive; i = inactive; . = no result given.
SMILES,H9c2 TAG inh,CHT allo act,Kir21 block,CHT inh
CCOC(=O)c1c(CN2CCN(CCO)CC2)n(C)c2cc(Br)c(OC)cc12,.,7.72*,-2.21,i
CCCc1nc2ccc(N)cc2c(=O)n1Cc1ccccc1Cl,.,i,-0.07,i
Cc1ccc(C)c(N2CCN(CCCNC(=O)Cn3cc4c(n3)CCC(C)C4)CC2)c1 (stereo unspecified),.,i,-4.73*,i
CCOc1cc(N2CCOCC2)c(OCC)cc1NC(=O)COC(=O)[C@@H]1CCCN1S(=O)(=O)c1ccccc1F,3.2,i,1.34,i
C/C(=N\NC(=O)c1nn(C)c(C)c1Br)c1ccc(NC(=O)C2CCCC2)cc1,-0.1,i,0.96,i
CC1CN(c2nc(-c3ccc(Br)cc3)nnc2-c2ccccc2)CC(C)N1 (stereo unspecified),20.9,i,-9.29*,i
Cn1c(-c2ccccc2)c(C=O)c2ccccc21,9.5,i,-0.01,i
CCN(CC)CCN(C(=O)C1=COCCO1)c1nc2cc(C)cc(C)c2s1,-8.2,i,-3.31,-6.02*
Nc1nc(CCl)nc(Nc2cccc3ccccc23)n1,81.0*,i,2.19,i
C=CC(=O)N1C/C(=C/c2ccc(F)cc2)C(=O)/C(=C\c2ccc(F)cc2)C1,78.0*,.,.,.
Cc1cc(O)c(-c2cc(O)c(C)cc2O)cc1O,.,i,-4.8*,i
Cc1cc(Cl)ccc1OCC(=O)OC(C)C(=O)N(C)C (stereo unspecified),-7.1,i,-0.84,i
Cc1nnc(SCC(=O)Nc2sc3c(c2C(=O)c2ccccc2)CCCC3)s1,.,8.08*,-2.05,i
O=S(=O)(Nc1ccc(N=Nc2ccc(O)c3ccccc23)cc1)c1ccccc1,.,i,1.86,i
O=C1[C@@H]2C(c3cccnc3)=NO[C@@H]2C(=O)N1c1ccc2ccccc2c1,0.6,i,-0.19,i
Cc1cccc(OCC(=O)NCC(=O)N/N=C/c2cc(Br)cc(Br)c2O)c1,.,i,0.08,i
CN(C)CCCn1c(SCC(=O)N2c3ccccc3Sc3ccccc32)nc2ccccc2c1=O,.,i,-5.21*,i
COc1cc(C(=O)NNC(=O)c2cc(-c3ccccc3)n[nH]2)cc(OC)c1C,-2.9,.,.,.
COc1ccccc1CNCc1cc(Br)ccc1OC,.,i,-6.05*,i
O=C(Oc1ccc(/C=N/O)cc1)c1ccccc1,6.6,i,-5.6*,i
CC(O)CNCc1ccc(Cl)cc1Cl (stereo unspecified),.,i,-0.45,i
CC1CCC2(CC1)NC(=O)N(NC(=O)c1cc3ccccc3o1)C2=O (stereo unspecified),8.3,.,.,.
CC(C)(C)OC(=O)C[C@@H]1C/C=C\C[C@H](CC(=O)N(CCO)Cc2ccccc2)C(=O)N2CCC[C@@H]2COC1=O,5.0,.,.,.
Cc1cccc2c1-c1sc(C(=O)NCCCN3CCCC(C)C3)cc1CO2 (stereo unspecified),.,i,-4.66*,i
CCCCn1c(SCC(=O)Nc2nnc(CC)s2)nc2ccccc2c1=O,.,i,0.76,i
SMILES,H9c2 TAG inh,CHT allo act,Kir21 block,CHT inh
COc1cc(NS(=O)(=O)c2ccc(NC(=O)CCC(=O)O)cc2)nc(OC)n1,.,i,1.43,i
CN(C(=S)NC(=O)CCCOc1ccc(Cl)cc1Cl)c1ccccc1,.,i,-4.89*,i
CC(C)c1ccc(-n2c(-c3ccccc3)c[n+]3c2CCc2ccccc2-3)cc1,16.1,.,-13.7*,.
O=C(Cc1ccc(Br)cc1)c1ccc(O)cc1O,0.4,i,1.42,-6.74*
CCn1c(CNc2ccc(Cl)cc2)nnc1SCc1ccc(Cl)cc1,.,i,-4.99*,i
COc1ccc(-n2c(SCC(=O)N3CCC(C(=O)O)CC3)nc3ccccc3c2=O)cc1OC,.,i,0.51,i
O=C(NC1CCCC1)C(c1ccccn1)N(C(=O)c1csnn1)c1ccccc1Cl (stereo unspecified),.,i,-1.18,i
CN1CCCC1CCNC1C2CC3CC(C2)CC1C3 (stereo unspecified),.,i,-4.68*,i
Cc1ccc(-n2cccc2C(=S)N=P(N(C)C)(N(C)C)N(C)C)cc1,.,i,-11.5*,i
CCOc1cc(CNc2ccccc2)cc(Br)c1OCc1ccccc1F,-193.5,i,-0.02,i
COc1cc2nc(N3CCNCC3)nc(N)c2cc1OC,.,i,-0.03,-8.29*
CC1=C(C(=O)N(C)C)CC(CC(=O)NC2CC2)C(=O)N1Cc1ccc(C(C)(C)C)cc1 (stereo unspecified),-0.7,.,.,.
CCCCNc1ccc(C(CC(N)=O)NC(=O)c2ccccc2)cc1[N+](=O)[O-] (stereo unspecified),.,i,-0.82,i
COCCN(C(=S)Nc1cccc(C)c1)C(C)c1cccs1 (stereo unspecified),.,i,0.04,i
CCN1CCCC1CNC(=O)C1CCN(Cc2nc(-c3cccc(Br)c3)oc2C)CC1 (stereo unspecified),.,8.32*,-2.19,i
Nc1ncnc(Nc2ccc(S(N)(=O)=O)cc2)n1,.,i,-2.8,i
C=C1C(=O)C23C(O)C1CCC2C12CCCC(C)(COC(C)=O)C1C(O)C3(O)OC2 (stereo unspecified),93.0*,.,.,.
NC(N)=N/N=C/c1ccc(OCc2ccccc2)cc1,.,i,-11.5*,i
COc1ccccc1CNCc1cccc(Oc2ccccc2)c1,-12.6,i,-8.78*,i
Cc1ccc(Cl)c(OCC(=O)NCC(c2cccs2)N2CCOCC2)c1 (stereo unspecified),11.3,i,-7.85*,i
COc1ccccc1C1c2ccc3ccccc3c2Oc2ncn(CCN(C)C)c(=N)c21 (stereo unspecified),.,i,-5.21*,i
CCN(CC(=O)Nc1ccc2c(c1)OCCO2)CC(=O)Nc1ccc(C)c(S(=O)(=O)N(C)C)c1,0.6,.,.,.
CC(C)Cn1cnc2c(c(-c3ccccc3)c(-c3ccccc3)n2Cc2ccco2)c1=N,11.2,i,-9.72*,i
COc1cc(/C=C(/C(=O)c2cccs2)c2nc3ccccc3[nH]2)ccc1O,-21.3,i,-4.41*,i
CCn1cc(C(=O)O)c(=O)c2cc(F)c(N3CCN(C)CC3)cc21,.,6.39*,-0.09,i
SMILES,H9c2 TAG inh,CHT allo act,Kir21 block,CHT inh
c1ccc(Nc2nc(NCC3CCCO3)c3ccccc3n2)cc1 (stereo unspecified),12.8,i,-15.3*,i
NC(=O)c1c(NC(=O)C2CC=CCC2C(=O)O)sc2c1CCCCC2 (stereo unspecified),15.1,i,1.21,i
Cc1ccc(N(CCO)C(=S)Nc2ccccc2)cc1,4.9,i,-0.97,i
CC1(c2cc([N+](=O)[O-])cc([N+](=O)[O-])c2)CC(C)(C)N(C(=O)c2ccccc2)c2ccccc21 (stereo unspecified),91.4*,i,1.08,i
O=c1[nH]cc(N=Cc2cc([N+](=O)[O-])ccc2O)c(=O)[nH]1,.,i,-0.46,i
CC[C@]12c3[nH]c4cc(-c5ccco5)ccc4c3CCN1C(=O)[C@@H](CC(=O)NCCCN(C)C)C[C@@H]2C(=O)N1CCN(C(=O)C2CC2)CC1,-17.5,.,.,.
Cc1c(C(=O)Nc2ccc(S(=O)(=O)N(C)C3CCN(C)CC3)cc2)oc2c(Cl)cccc12,23.6,i,-4.97*,i
O=C(COc1ccccc1Cl)NCC(c1cccs1)N1CCOCC1 (stereo unspecified),-6.9,i,-0.7,i
CCCN(CC(=O)Nc1ccccc1C)C(=O)c1ccc(Cl)c(S(=O)(=O)N2CCCC2)c1,0.3,i,2.19,i

# Assay outcomes (PubChem BioAssay)
